Records with an inconclusive call do not appear. Calls of active or inactive are those of the source.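 Rule for the calls, unless noted: active = response below a set limit, under 55% cells CD8-positive and vesicle-bound, and CD8 cells' 90th-percentile brightness under 279; inactive = the rest.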
Tests used:
[1] = yeast TOR pathway RPL19A-GFP modulators, primary screen, cell-based, S. cerevisiae, multiplex flow cytometry (AID 1862; in the data active = percent of DMSO control GFP below about 86%;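 note: lower values mimic rapamycin by blocking the RPL19A rise seen in DMSO cells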); details: S. cerevisiae RPL19A-GFP strain, flow cytometry fluorescence, 3 h; at 10 µM; stronger effect = lower value
[2] = modulators of MEP2-GFP levels in yeast, primary screen, S. cerevisiae, multiplex flow cytometry (AID 1867;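 active = GFP response, as percent of the DMSO control, above the screen-wide mean plus 3 SD, about 139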;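 note: median GFP channel fluorescence of barcode-gated MEP2-GFP cells measured by flow cytometry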); details: S. cerevisiae MEP2-GFP strain, 3 h, at 10 µM, stronger effect = higher value, 100% means same as DMSO wells
[3] = modulators of CIT2-GFP expression in yeast, primary screen, S. cerevisiae, GFP fusion, multiplex flow cytometry (AID 1870;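 active = percent response above a set limit, the screen-wide mean plus 3 SD, cut at about 130% in these data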;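 note: barcoded CIT2-GFP strain pooled with four other GFP strains with rapamycin as positive control; median GFP fluorescence per well over plate mean of DMSO wells so 100% = DMSO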); details: 3 h, at 10 µM, stronger effect = higher value
[4] = modulators of LAP4-GFP expression in yeast, primary screen, S. cerevisiae, multiplex flow cytometry (AID 1873;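 active = GFP signal, as percent of the solvent control, above the screen mean plus 3 SD, about 149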); details: 3 h, at 10 µM, stronger effect = higher value
[5] = modulators of AGP1-GFP expression in yeast TOR pathway, primary screen, cell-based, multiplex flow cytometry, S. cerevisiae (AID 1887;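 active = GFP signal above the screen-wide mean plus 3 SD, that is over about 124.5% of the solvent control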;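 note: AGP1-GFP fusion strain of S. cerevisiae within a five-strain barcoded multiplex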); details: 3 h, at 10 µM, stronger effect = higher value
[6] = inhibitors of CD8+ T cell-vesicle binding, pilot screen, LFA-1/ICAM-1 modulator project, MLPCN validation set, flow cytometry (AID 2523); details: 2C mouse CD8+ T cells, at 7 µM, stronger effect = lower value; double positive events: measured here: CD8+/vesicle+ event percentage;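 for vesicle binding response: mean PE anti-B7-1 fluorescence of CD8+ cells relative to row control; 100% = QL9-loaded vesicles with DMSO vehicle in the same plate row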
[7] = target: Integrin beta-1 (Homo sapiens) + Integrin alpha-4 (Homo sapiens) (UniProt P13612+P05556); experiment: inhibition of HUTS-21 binding to VLA-4, pilot screen, VLA-4 allosteric modulator project, U937 cells, HUTS-21 mAb, flow cytometry, validation set (AID 2674;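 active = inhibition above 50%, about 3 SD of the validation set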;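 note: antibody binding induced by the VLA-4 ligand LDV present at three times its Kd; 0% = LDV ligand with antibody and no compound and 100% = antibody without LDV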); details: HUTS-21 LIBS mAb binding, at 6.7 µM, stronger effect = higher value, binding induced by LDV ligand
Integrin beta-1 (Homo sapiens) + Integrin alpha-4 (Homo sapiens), sequence (P05556 whole entry, looked up): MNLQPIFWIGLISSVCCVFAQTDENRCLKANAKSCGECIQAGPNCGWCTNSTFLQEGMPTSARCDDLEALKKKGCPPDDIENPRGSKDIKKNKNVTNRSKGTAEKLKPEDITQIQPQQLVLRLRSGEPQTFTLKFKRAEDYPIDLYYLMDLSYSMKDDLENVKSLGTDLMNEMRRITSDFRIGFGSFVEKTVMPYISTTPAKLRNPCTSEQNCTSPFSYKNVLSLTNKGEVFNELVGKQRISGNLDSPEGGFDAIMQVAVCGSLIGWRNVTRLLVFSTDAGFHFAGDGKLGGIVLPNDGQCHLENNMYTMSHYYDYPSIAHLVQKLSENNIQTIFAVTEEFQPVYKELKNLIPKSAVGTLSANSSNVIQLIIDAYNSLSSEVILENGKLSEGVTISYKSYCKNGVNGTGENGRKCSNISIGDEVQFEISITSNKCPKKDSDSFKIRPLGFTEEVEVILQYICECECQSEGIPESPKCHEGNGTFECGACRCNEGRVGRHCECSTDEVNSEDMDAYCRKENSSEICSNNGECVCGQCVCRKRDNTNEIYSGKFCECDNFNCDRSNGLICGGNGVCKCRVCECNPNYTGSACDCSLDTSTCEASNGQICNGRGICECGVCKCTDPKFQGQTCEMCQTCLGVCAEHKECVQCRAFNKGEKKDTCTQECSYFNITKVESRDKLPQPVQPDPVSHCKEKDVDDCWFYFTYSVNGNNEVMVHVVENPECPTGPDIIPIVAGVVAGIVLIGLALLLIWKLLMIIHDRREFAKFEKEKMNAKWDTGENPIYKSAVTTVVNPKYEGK
Integrin beta-1 (Homo sapiens) + Integrin alpha-4 (Homo sapiens), sequence (P13612 whole entry, looked up): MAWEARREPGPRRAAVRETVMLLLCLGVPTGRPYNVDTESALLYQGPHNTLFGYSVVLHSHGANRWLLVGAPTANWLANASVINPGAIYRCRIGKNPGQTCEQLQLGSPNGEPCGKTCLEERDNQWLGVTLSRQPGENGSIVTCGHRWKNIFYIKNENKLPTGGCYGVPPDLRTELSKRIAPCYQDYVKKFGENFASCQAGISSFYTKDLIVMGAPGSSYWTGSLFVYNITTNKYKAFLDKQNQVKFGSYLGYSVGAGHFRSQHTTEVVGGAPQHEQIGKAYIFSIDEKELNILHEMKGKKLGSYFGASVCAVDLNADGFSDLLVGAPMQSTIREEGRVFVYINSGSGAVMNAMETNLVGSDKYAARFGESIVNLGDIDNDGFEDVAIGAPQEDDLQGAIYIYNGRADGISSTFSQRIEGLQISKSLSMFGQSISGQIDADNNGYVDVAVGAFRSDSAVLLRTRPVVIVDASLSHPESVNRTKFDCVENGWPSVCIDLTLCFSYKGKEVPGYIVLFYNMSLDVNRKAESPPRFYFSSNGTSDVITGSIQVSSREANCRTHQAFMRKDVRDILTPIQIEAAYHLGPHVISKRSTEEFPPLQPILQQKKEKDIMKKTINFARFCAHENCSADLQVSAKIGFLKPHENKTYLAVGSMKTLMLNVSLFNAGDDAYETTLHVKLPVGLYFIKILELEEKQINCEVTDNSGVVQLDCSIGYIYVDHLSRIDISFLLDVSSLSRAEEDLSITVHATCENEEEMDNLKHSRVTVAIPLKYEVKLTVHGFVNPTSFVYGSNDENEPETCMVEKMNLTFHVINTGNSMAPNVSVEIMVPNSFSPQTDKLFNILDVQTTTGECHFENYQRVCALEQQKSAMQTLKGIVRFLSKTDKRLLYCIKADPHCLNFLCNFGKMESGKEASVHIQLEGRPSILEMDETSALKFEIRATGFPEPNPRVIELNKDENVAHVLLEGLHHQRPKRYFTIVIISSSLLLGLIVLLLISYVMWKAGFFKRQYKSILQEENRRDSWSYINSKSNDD

[8] = superoxide lowering in aged yeast cells, pilot screen, validation compound set (AID 2706;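 active = superoxide response below 65% of plate, a cut near 3 SD across the whole screen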;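 note: yeast exposed to compound for one week at 30 degrees C before staining; 100% = mean of all compound wells on the same plate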); details: S. cerevisiae aging, superoxide DHE fluorescence; at 10 µM; stronger effect = lower value
[9] = target: Beta-adrenergic receptor kinase 1 (Homo sapiens) (UniProt P25098); experiment: GRK2 binders displacing RNA aptamer, biochemical, validation, human GRK2, bead flow cytometry (AID 488806;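 active = aptamer binding inhibition above 30%, about 3 SD of noise from non-fluorescent compounds; inactive = inhibition at or below 30%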); details: bead-bound GRK2, FAM-aptamer displacement, at 10 µM, stronger effect = higher value
Beta-adrenergic receptor kinase 1 (Homo sapiens), sequence (P25098 whole entry, looked up): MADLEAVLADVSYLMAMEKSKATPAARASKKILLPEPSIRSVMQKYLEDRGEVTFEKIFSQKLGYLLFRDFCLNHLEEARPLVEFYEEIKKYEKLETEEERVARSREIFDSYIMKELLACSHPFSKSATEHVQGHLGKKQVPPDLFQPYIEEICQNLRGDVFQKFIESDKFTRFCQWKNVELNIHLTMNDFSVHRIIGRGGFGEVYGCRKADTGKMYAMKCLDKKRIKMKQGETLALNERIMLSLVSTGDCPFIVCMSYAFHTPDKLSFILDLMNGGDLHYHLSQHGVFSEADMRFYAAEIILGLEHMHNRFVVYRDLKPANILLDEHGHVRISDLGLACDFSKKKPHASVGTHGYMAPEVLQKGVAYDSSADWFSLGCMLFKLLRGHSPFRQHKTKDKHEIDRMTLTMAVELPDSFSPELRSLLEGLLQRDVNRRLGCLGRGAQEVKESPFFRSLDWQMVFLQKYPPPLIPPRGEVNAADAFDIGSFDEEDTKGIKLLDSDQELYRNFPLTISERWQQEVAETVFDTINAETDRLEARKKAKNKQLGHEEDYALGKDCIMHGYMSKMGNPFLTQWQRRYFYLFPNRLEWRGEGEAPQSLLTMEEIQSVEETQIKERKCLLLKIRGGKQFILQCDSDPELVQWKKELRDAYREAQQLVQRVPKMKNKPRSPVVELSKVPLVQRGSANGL

[10] = target: Beta-2 adrenergic receptor (Homo sapiens) (UniProt P07550); experiment: beta2AR agonists driving receptor internalization, pilot screen, cell-based, FAP fluorogen, flow cytometry, validation set (AID 504459;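 active = percent response above 42, roughly 3 SD of non-fluorescent test compounds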;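 note: agonist-driven loss of surface beta2AR via internalization measured by FAP dye flow cytometry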); details: Am2.2-beta2AR cells, FAP surface receptor flow cytometry; at 10 µM; stronger effect = higher value
Beta-2 adrenergic receptor (Homo sapiens), sequence (P07550 whole entry, looked up): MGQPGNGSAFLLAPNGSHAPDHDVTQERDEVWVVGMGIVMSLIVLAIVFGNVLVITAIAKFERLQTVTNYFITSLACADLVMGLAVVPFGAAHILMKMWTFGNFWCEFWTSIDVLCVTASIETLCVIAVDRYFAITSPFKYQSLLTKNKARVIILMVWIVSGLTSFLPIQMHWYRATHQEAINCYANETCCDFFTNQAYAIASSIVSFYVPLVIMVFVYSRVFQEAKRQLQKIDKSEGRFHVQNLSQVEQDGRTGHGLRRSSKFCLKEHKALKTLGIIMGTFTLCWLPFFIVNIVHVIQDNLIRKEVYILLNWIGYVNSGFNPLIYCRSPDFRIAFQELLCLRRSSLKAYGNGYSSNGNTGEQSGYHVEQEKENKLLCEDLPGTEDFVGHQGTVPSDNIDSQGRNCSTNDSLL

[11] = target: AP-2 complex subunit beta (Homo sapiens) (UniProt P63010); experiment: inhibitors of arrestin peptide binding to AP2, pilot screen, biochemical, validation set, GST-AP2 beads, flow cytometry (AID 504541;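 active = inhibition above 54%, about 3 SD of non-fluorescent compounds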;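 note: AP2 carries R879A mutation and is captured from E. coli lysate; bead-bound FITC arrestin peptide fluorescence measuring arrestin peptide binding to AP2; 0% = DMSO wells and 100% = excess unlabeled arrestin peptide control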); details: FITC arrestin peptide, at 10 µM, stronger effect = higher value, AP2 beta2 appendage fragment, R879A mutant
AP-2 complex subunit beta (Homo sapiens), sequence (P63010 whole entry, looked up, the tested form may be a part, one chain of several): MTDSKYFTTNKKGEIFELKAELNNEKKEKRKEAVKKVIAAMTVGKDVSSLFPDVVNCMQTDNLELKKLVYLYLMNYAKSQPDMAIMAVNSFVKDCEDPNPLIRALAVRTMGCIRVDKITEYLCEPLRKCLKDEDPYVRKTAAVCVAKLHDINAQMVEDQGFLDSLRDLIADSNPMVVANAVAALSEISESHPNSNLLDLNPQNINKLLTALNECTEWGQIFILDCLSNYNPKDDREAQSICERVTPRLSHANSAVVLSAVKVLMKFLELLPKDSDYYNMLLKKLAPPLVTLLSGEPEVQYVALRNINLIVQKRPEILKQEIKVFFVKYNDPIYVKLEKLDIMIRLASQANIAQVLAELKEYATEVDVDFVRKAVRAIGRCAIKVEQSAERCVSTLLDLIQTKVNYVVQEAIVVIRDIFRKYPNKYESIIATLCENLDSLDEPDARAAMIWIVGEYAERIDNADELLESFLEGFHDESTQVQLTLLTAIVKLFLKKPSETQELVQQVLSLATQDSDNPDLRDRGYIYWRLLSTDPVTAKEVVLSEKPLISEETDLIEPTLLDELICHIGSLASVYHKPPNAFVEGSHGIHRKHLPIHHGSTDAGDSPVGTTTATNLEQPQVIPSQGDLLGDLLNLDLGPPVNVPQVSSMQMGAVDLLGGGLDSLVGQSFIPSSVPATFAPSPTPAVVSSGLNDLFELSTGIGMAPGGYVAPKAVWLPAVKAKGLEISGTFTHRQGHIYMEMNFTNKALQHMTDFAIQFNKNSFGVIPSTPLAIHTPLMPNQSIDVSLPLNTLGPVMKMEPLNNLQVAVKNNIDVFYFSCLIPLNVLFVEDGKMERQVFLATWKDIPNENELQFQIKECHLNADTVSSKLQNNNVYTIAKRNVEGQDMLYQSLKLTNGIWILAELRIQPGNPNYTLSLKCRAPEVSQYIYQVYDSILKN

[12] = yeast V-ATPase proton transport modulators, S. cerevisiae, pHLuorin, HTS validation (AID 504600; in the data active = response above about 15%;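 note: plate controls were DMSO for no effect and reference compound for full effect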); details: S. cerevisiae pHLuorin cytosolic pH, at 10 µM, stronger effect = higher value
[13] = tested on: anti-desmoglein-3 scFv antibody binding to human DSG3; experiment: inhibitors of anti-DSG3 scFv binding to DSG3, pilot screen, biochemical, validation compound set, bead-based, flow cytometry (AID 588368;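 active = binding below the plate cutoff, the plate median minus 3 SD, with a reading above zero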;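 note: signal is the median channel fluorescence of bead-bound GFP antibody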); details: Protein G beads, DSG3-Fc, scFv-GFP binding, at 10 µM, stronger effect = lower value
[14] = inhibitors of fungal efflux pumps CDR1, CDR2, MDR1, pilot screen, validation compound set, multiplex, phenotypic (AID 588506;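 active = efflux inhibition above 0.42, the validation set average plus 4 SD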;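 note: Nile Red retained in cells so higher fluorescence means more efflux inhibition; 0 = negative control wells and 1 = enniatin B 25 µM full block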); details: S. cerevisiae pump-expressing triplex, Nile Red efflux flow cytometry; at 10 µM; stronger effect = higher value; the pumps come from Candida albicans
[15] = target: ATP-binding cassette sub-family B member 6 (Homo sapiens) (UniProt Q9NP58); experiment: ABCB6 transporter inhibitors, pilot screen, K562-ABCB6 cells, flow cytometry, validation set (AID 588550;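 active = inhibition above the screen-wide mean plus 3 SD, about 51%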;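 note: 0% = DMSO wells and 100% = benzethonium chloride 70 µM positive control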); details: K562-ABCB6 porphyrin accumulation, 1 h, at 10 µM, stronger effect = higher value
ATP-binding cassette sub-family B member 6 (Homo sapiens), sequence (Q9NP58 whole entry, looked up): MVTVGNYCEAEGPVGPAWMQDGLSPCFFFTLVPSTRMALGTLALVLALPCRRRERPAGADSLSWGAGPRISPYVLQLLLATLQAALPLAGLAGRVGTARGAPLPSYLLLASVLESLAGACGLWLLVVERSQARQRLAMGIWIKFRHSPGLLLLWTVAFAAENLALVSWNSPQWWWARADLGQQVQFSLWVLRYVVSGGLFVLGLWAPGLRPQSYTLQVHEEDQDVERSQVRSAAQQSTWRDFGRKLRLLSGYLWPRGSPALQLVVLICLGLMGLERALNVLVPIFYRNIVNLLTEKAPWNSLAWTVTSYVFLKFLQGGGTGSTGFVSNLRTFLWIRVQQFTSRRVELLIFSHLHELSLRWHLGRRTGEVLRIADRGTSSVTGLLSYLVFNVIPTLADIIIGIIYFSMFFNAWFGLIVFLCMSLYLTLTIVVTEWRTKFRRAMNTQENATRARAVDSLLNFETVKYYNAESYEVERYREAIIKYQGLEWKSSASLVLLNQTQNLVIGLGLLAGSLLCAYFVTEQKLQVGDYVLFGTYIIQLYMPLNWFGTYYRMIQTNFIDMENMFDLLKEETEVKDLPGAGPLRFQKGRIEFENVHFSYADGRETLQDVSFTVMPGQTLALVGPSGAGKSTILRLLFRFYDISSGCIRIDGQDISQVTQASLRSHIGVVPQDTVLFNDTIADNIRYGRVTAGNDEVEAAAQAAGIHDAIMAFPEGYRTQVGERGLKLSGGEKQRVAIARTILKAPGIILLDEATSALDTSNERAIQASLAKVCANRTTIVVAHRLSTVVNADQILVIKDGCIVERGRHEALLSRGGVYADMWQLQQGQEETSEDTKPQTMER

[16] = promoters of myeloid differentiation in arrested cells, primary screen, cell-based, GFP/MAC1 double positive, flow cytometry, validation set (AID 588685;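 active = differentiation response of at least 50%, scaled between solvent and reference control, from cells with both markers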;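 note: compound exposure lasts four days before antibody staining and flow analysis; 0% = DMSO wells and 100% = 5 µM fulvestrant positive control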); details: ER-HoxA9 marrow cells, stronger effect = higher value, normalized: vehicle 0, fulvestrant 100

CCn1nc(C(=O)O)c(=O)c2cc3c(cc21)OCO3
inactive: percent of DMSO control GFP [1] 103% | GFP response vs DMSO [2] 104% | percent response of DMSO control [3] 104% | GFP response vs DMSO [4] 90.7% | GFP response, % of DMSO [5] 98.3% | vesicle binding response [6] 726% | inhibition [7] 14.1% | superoxide response (% of plate) [8] 92.7% | aptamer binding inhibition [9] 2% | response [10] -7.41% | inhibition [11] -8.41% | binding (% of control) [13] 98.4% | efflux inhibition (fraction of control) [14] -0.1 | inhibition [15] -8% | differentiation response [16] 13.9%
55.1%: double positive events [6]
active: response [12] 61.9%

Cc1ccnc2c1NC(=O)c1cccnc1N2C1CC1
inactive: percent of DMSO control GFP [1] 102% | GFP response vs DMSO [2] 98.3% | percent response of DMSO control [3] 115% | GFP response vs DMSO [4] 98% | GFP response, % of DMSO [5] 99.4% | vesicle binding response [6] 295% | inhibition [7] 2.66% | superoxide response (% of plate) [8] 108% | aptamer binding inhibition [9] 4% | response [10] -1.22% | inhibition [11] -5.17% | response [12] 0.42% | binding (% of control) [13] 99.2% | efflux inhibition (fraction of control) [14] -0.17 | inhibition [15] 2% | differentiation response [16] 2.2%
66.5%: double positive events [6]

O=C(O)c1cc2cc(Cl)cc(Cl)c2oc1=O
41.9%: double positive events [6]
inactive: percent of DMSO control GFP [1] 97.9% | GFP response vs DMSO [2] 129% | percent response of DMSO control [3] 104% | GFP response vs DMSO [4] 80.9% | GFP response, % of DMSO [5] 93.1% | inhibition [7] -12.9% | superoxide response (% of plate) [8] 113% | aptamer binding inhibition [9] 7% | response [10] -14.8% | inhibition [11] 8.6% | response [12] 10.3% | binding (% of control) [13] 98.7% | efflux inhibition (fraction of control) [14] 0.05 | inhibition [15] 8% | differentiation response [16] 27.8%
active: vesicle binding response [6] 63.6%

C#C[C@]1(O)CC[C@H]2[C@@H]3CCc4cc(OC5CCCC5)ccc4[C@H]3CC[C@@]21C
inactive: percent of DMSO control GFP [1] 101% | GFP response vs DMSO [2] 104% | percent response of DMSO control [3] 88.6% | GFP response vs DMSO [4] 126% | GFP response, % of DMSO [5] 113% | vesicle binding response [6] 213% | inhibition [7] 14.2% | superoxide response (% of plate) [8] 97.7% | aptamer binding inhibition [9] -1% | response [10] -9.24% | inhibition [11] -1.15% | response [12] 6.88% | binding (% of control) [13] 105% | efflux inhibition (fraction of control) [14] 0.38 | inhibition [15] 3% | differentiation response [16] 0%
62.7%: double positive events [6]

O=C1C(=O)N2C(=C1C(=O)N1CCCCCC1)c1ccccc1CC21CCCC1
inactive: percent of DMSO control GFP [1] 92.2% | GFP response vs DMSO [2] 109% | percent response of DMSO control [3] 86.3% | GFP response vs DMSO [4] 120% | GFP response, % of DMSO [5] 99.8% | vesicle binding response [6] 201% | inhibition [7] 9.13% | superoxide response (% of plate) [8] 115% | aptamer binding inhibition [9] 3% | response [10] -8.46% | inhibition [11] 31.8% | response [12] -1.64% | binding (% of control) [13] 105% | efflux inhibition (fraction of control) [14] -0.13 | inhibition [15] 3% | differentiation response [16] 5.6%
59.4%: double positive events [6]

COCc1cc(=O)[nH]c(/N=C(\N)Nc2ccc(Oc3ccccc3)cc2)n1
inactive: percent of DMSO control GFP [1] 96.9% | GFP response vs DMSO [2] 118% | percent response of DMSO control [3] 83.4% | GFP response vs DMSO [4] 109% | GFP response, % of DMSO [5] 97.8% | vesicle binding response [6] 216% | inhibition [7] -1.79% | superoxide response (% of plate) [8] 94.8% | aptamer binding inhibition [9] 2% | response [10] 17.9% | inhibition [11] -1.38% | response [12] -1.49% | binding (% of control) [13] 99.3% | efflux inhibition (fraction of control) [14] 0.01 | inhibition [15] 12% | differentiation response [16] 10.4%
60.6%: double positive events [6]

Cc1cccc2c(=O)n3c(nc12)CCCCC3
57%: double positive events [6]
inactive: percent of DMSO control GFP [1] 99.3% | GFP response vs DMSO [2] 101% | percent response of DMSO control [3] 97.6% | GFP response vs DMSO [4] 119% | GFP response, % of DMSO [5] 104% | vesicle binding response [6] 172% | inhibition [7] -14.5% | superoxide response (% of plate) [8] 105% | aptamer binding inhibition [9] -3% | response [10] -4.11% | inhibition [11] -3.62% | response [12] 0.7% | binding (% of control) [13] 105% | efflux inhibition (fraction of control) [14] -0.41 | inhibition [15] 2% | differentiation response [16] 36.4%

CC(=O)SC1CC2=CC(=O)CCC2(C)C2CCC3(C)C(CCC34CCC(=O)O4)C12 (stereo not drawn)
64.4%: double positive events [6]
inactive: percent of DMSO control GFP [1] 103% | GFP response vs DMSO [2] 103% | percent response of DMSO control [3] 107% | GFP response vs DMSO [4] 109% | GFP response, % of DMSO [5] 107% | vesicle binding response [6] 247% | inhibition [7] -3.57% | superoxide response (% of plate) [8] 98.5% | aptamer binding inhibition [9] 5% | response [10] -4.96% | inhibition [11] -8.52% | response [12] 1.6% | binding (% of control) [13] 100% | efflux inhibition (fraction of control) [14] -0.04 | inhibition [15] -3% | differentiation response [16] 3.18%

O=C(Nc1cccc(C(=O)O)c1)/C(=C\c1ccccc1)NC(=O)c1ccccc1
58.1%: double positive events [6]
inactive: percent of DMSO control GFP [1] 105% | GFP response vs DMSO [2] 98.3% | percent response of DMSO control [3] 106% | GFP response vs DMSO [4] 84.8% | GFP response, % of DMSO [5] 100% | vesicle binding response [6] 150% | inhibition [7] -1.49% | superoxide response (% of plate) [8] 95.7% | aptamer binding inhibition [9] 5% | response [10] -3.48% | inhibition [11] 0.49% | response [12] 0.44% | binding (% of control) [13] 99% | efflux inhibition (fraction of control) [14] 0.14 | inhibition [15] 15% | differentiation response [16] 11%
